# In PubChem BioAssay AID2707 (National Center for Advancing Translational Sciences (NCATS), 2010):
# The list shows a part of the results. Active and inactive are the calls of the source.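 How the source made its calls: active means potency below 100 µM; inconclusive means dose-dependent response but potency above 100 µM; inactive means the rest.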
# Biological target: 4'-phosphopantetheinyl transferase ffp (Bacillus subtilis) (UniProt Q9F4F7)
# Test: Gel-Based Assay for Inhibitors of Bacillus subtilis Sfp phosphopantetheinyl transferase (PPTase)
# Settings: purified Sfp, gel-based phosphopantetheinylation read-out
# From the text: The covalent attachment of a phosphopantetheinyl (4'-PP) arm to a variety of synthases and other proteins is a key posttranslational protein modification. The 4'-PP is installed on the proteins post-translationally from coenzyme A (CoA) on a conserved serine residue by action of phosphopantetheinyl transferase (PPTase) enzymes. Phosphopantetheinylation is essential for synthase activity, and removal of the PPTase gene precludes natural product synthesis in microorganisms, or in the case of fatty acid biosynthesis, renders the organism unviable. PPTase enzymes belong to a distinct structural superfamily. Within bacteria, these enzymes are grouped into two classes based upon primary structure, the AcpS-Type and Sfp-Type PPTases. […]
# In this assay, compounds were evaluated by monitoring of fluorescence transfer to whole carrier protein substrates via polyacrylamide gel electrophoresis. […]
# A DMSO solution of confirmed hits (0.5 microL) was added to a 1.33X enzyme solution (15 microL, containing 26.6 nM Sfp, 66 mM HEPES, 13.3 mM MgCl2, 0.0133% NP-40, 0.133% BSA, pH 7.6). […] Following the run, gels were imaged with a Chemi-Doc Plus imager (Bio-Rad, Hercules, CA) and band intensity quantified using the ImageJ software package. […]
# 4'-phosphopantetheinyl transferase ffp (Bacillus subtilis), sequence (Q9F4F7 whole entry, looked up): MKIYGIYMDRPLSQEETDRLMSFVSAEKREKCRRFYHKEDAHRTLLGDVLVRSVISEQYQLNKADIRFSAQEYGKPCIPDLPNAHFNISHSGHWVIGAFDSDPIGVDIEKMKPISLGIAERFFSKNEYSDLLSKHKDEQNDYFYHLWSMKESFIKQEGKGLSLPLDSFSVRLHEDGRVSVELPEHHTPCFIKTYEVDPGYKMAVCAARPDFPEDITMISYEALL
row,Structure (SMILES),outcome
1,CCCOC(=O)Nc1sc2c(c1C(=O)OCC)CCC2,inactive
2,Cc1nn2c(c1-c1ccccc1)N=C(c1ccco1)CC2c1ccccc1 (configuration not stated),inactive
